The source made the active and inactive calls. Rule for the calls: active = hit-call score of the fitted dose curve at least 0.9, where 1 is the maximum; inactive = score below 0.9.
Tests used:
[1] = read-out: Urokinase-type plasminogen activator receptor (uPAR), PLAUR (gene 5329); experiment: BSK_BE3C_uPAR: BioMAP Diversity Plus: BE3C Assay for Urokinase-type plasminogen activator receptor (uPAR) Biomarker Activity (AID 2283039); settings: primary human bronchial epithelial cells; actives raise or lower the signal
Procedure, shortened: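 Steps: dose human primary bronchial epithelial cells, incubate 24 h, measure uPAR by ELISA, then fit gain- or loss-of-signal response bidirectionally relative to DMSO.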

[2] = read-out: Interleukin-6 (IL6), IL6 (gene 3569); experiment: BSK_CASM3C_IL6: BioMAP Diversity Plus: CASM3C Assay for Interleukin-6 (IL6) Biomarker Activity for (AID 2283040); settings: primary human coronary artery smooth muscle cells; actives raise or lower the signal
[3] = read-out: Tissue plasminogen activator (tPA), PLAT (gene 5327); experiment: BSK_BE3C_tPA: BioMAP Diversity Plus: BE3C Assay for Tissue plasminogen activator (tPA) Biomarker Activity (AID 2283041); settings: primary human bronchial epithelial cells; actives raise or lower the signal
Procedure, shortened: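 Gain- or loss-of-signal in tPA, measured by ELISA, derived by bidirectional fitting against DMSO. Cells: human primary bronchial epithelial; read at 24 h after chemical dosing.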

[4] = read-out: Interleukin-8 (IL8), CXCL8 (gene 3576); experiment: BSK_CASM3C_IL8: BioMAP Diversity Plus: CASM3C Assay for Interleukin-8 (IL8) Biomarker Activity (AID 2283042); settings: primary human coronary artery smooth muscle cells; actives raise or lower the signal;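 note: IL-8 protein level quantified by ELISA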
[5] = read-out: Human Leukocyte Antigen - DR isotype (HLADR), HLA-DRA (gene 3122); experiment: BSK_CASM3C_HLADR: BioMAP Diversity Plus: CASM3C Assay for Human Leukocyte Antigen - DR isotype (HLADR) Biomarker Activity (AID 2283043); settings: primary human coronary artery smooth muscle cells; actives raise or lower the signal;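 note: cell-surface HLA-DR protein level quantified by ELISA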
[6] = read-out: Macrophage colony-stimulating factor (MCSF), CSF1 (gene 1435); experiment: BSK_CASM3C_MCSF: BioMAP Diversity Plus: CASM3C Assay for Macrophage colony-stimulating factor (MCSF) Biomarker Activity (AID 2283044); settings: primary human coronary artery smooth muscle cells; actives raise or lower the signal;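 note: M-CSF protein amount quantified by ELISA after 24 h exposure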
[7] = read-out: Low-density lipoprotein receptor (LDLR), LDLR (gene 3949); experiment: BSK_CASM3C_LDLR: BioMAP Diversity Plus: CASM3C Assay for Low-density lipoprotein receptor (LDLR) Biomarker Activity (AID 2283045); settings: primary human coronary artery smooth muscle cells; actives raise or lower the signal;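 note: LDLR protein level on the cell surface quantified by ELISA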
[8] = read-out: Monocyte Chemoattractant Protein-1 (MCP1), CCL2 (gene 6347); experiment: BSK_CASM3C_MCP1: BioMAP Diversity Plus: CASM3C Assay for Monocyte Chemoattractant Protein-1 (MCP1) Biomarker Activity (AID 2283046); settings: primary human coronary artery smooth muscle cells; actives raise or lower the signal;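 note: MCP-1 level quantified by ELISA 24 h after dosing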
[9] = BSK_CASM3C_Proliferation: Cell Proliferation Assessment in the BioMAP Diversity Plus: CASM3C Assay (AID 2283047); settings: primary human coronary artery smooth muscle cells;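 note: sulforhodamine B total protein stain as relative cell number at 560 nm; sub-confluent cells exposed 48 h before staining; fitted both ways against DMSO so gain or loss of cell number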
[10] = read-out: Monokine induced gamma interferon (MIG), CXCL9 (gene 4283); experiment: BSK_CASM3C_MIG: BioMAP Diversity Plus: CASM3C Assay for Monokine induced gamma interferon (MIG) Biomarker Activity (AID 2283048); settings: primary human coronary artery smooth muscle cells; actives raise or lower the signal;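 note: MIG protein level measured by ELISA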

Measured: AC50

O=[N+]([O-])c1ccc2c3c(cccc13)CC2
active: [1] 1.19 µM
inactive: all other assays above

CC(=O)C(Cl)C(=O)N(C)C (centres undefined)
active: [3] 20 µM | [5] 10.1 µM | [6] 16.3 µM | [9] 35.5 µM
inactive: all other assays above

CC(=O)OC(c1ccccc1)C(Cl)(Cl)Cl (centres undefined)
inactive: all assays above

CCOP(=S)(OCC)SCCS(=O)(=O)CC
inactive: all assays above

C=CC(=O)OCCCCCC(C)C
inactive: all assays above

COC(=O)c1sccc1S(=O)(=O)NC(=O)Nc1nc(C)nc(OC)n1
inactive: all assays above

CC(C)(C)CC(C)(C)c1ccc(O)cc1
active: [1] 30 µM | [2] 12 µM | [3] 13.2 µM | [4] 30.3 µM | [5] 11.2 µM | [6] 11.3 µM | [7] 16 µM | [8] 11.9 µM | [9] 10.1 µM | [10] 26.4 µM

CCCCCCCCc1ccc(O)cc1
active: [1] 32.5 µM | [2] 20.1 µM | [3] 25 µM | [4] 30.1 µM | [5] 20.1 µM | [6] 31.9 µM | [7] 20.1 µM | [8] 27.8 µM | [9] 31.5 µM | [10] 31.2 µM

CCSC(C)CC1CC(=O)C(C(CC)=NOC/C=C/Cl)=C(O)C1 (centres undefined)
inactive: all assays above

Nc1ncc([N+](=O)[O-])s1
inactive: all assays above

O=Cc1cccc(Oc2ccccc2)c1
inactive: all assays above

ClC1(Cl)C2(Cl)C3(Cl)C4(Cl)C(Cl)(Cl)C5(Cl)C3(Cl)C1(Cl)C5(Cl)C24Cl (centres undefined)
active: [7] 1.14 µM
inactive: all other assays above

O=[N+]([O-])c1ccc(O)c([N+](=O)[O-])c1
inactive: all assays above

Oc1ccc(-c2ccccc2)cc1
active: [6] 32.5 µM | [7] 3.97 µM | [9] 6 µM
not listed: [2]
inactive: all other assays above

Nc1ccc(-c2ccc(N)c(Cl)c2)cc1Cl
inactive: all assays above

C=C(C)C(=O)[O][Sn]([CH2]CCC)([CH2]CCC)[CH2]CCC
active: [1] 0.146 µM | [2] 0.148 µM | [3] 0.148 µM | [4] 0.359 µM | [5] 0.148 µM | [6] 0.326 µM | [7] 0.148 µM | [8] 0.292 µM | [9] 0.148 µM | [10] 1.03 µM

ClC(Cl)=C(Cl)C(Cl)=C(Cl)Cl
active: [2] 3.97 µM | [9] 1.52 µM
inactive: all other assays above
